Experimental findings from PubChem BioAssay (EPA / NIEHS) are described below.

Test [1] addresses Nuclear respiratory factor 1 (Homo sapiens) (UniProt Q16656). Put plainly: ATG_NRF1_CIS: Attagene CIS-FACTORIAL HepG2 Assay for human Nuclear Respiratory Factor 1 (NRF1) Orphan Gene (AID 2282987). The settings on record: HepG2 NRF1 cis-element reporter, Attagene multiplex; actives raise or lower the signal. In short, it runs like this: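 Endogenous NRF1-driven reporter transcription measured in transiently transfected human HepG2 liver cells. Readout: reporter mRNA by RT-PCR and capillary electrophoresis with fluorescence detection, 24 h post-dosing. Gain or loss of signal fitted relative to DMSO baseline.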

The nature of test [2]: ATG_NFI_CIS: Attagene CIS-FACTORIAL HepG2 Assay for human Nuclear Factor I (NFI) (AID 2282989). The settings on record: HepG2 cis-regulatory reporter, NFI response element transcription; actives raise or lower the signal. Put shortly:
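Multiplexed cis-reporter system in human HepG2 cells reports native TF activity as reporter mRNA induction 24 h post-dose. Fragments labelled with 6-FAM, HpaI-digested and resolved by capillary electrophoresis; activity fitted both directions versus DMSO.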

Test [3] deals with Myc proto-oncogene protein (Homo sapiens) (UniProt P01106). Put plainly: ATG_Myc_CIS: Attagene CIS-FACTORIAL HepG2 Assay for human Myelocytomatosis (Myc) Proto-Oncogene Transcription Factor (AID 2282990). Conditions: HepG2, Attagene cis-reporter transcription factor activity; actives raise or lower the signal. In short, it runs like this:
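Read-out: fluorescent reporter mRNA fragments resolved by capillary electrophoresis after RT-PCR. Human HepG2 liver cells carried transfected cis-element reporter units and were dosed for 24 h. Gain or loss of signal fitted relative to DMSO baseline.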

The nature of test [4]: ATG_NF_kB_CIS: Attagene CIS-FACTORIAL HepG2 Assay for human Nuclear Factor Kappa B (NF-kB) (AID 2282991). The settings on record: HepG2 Attagene cis-factorial NF-kB reporter mRNA; actives raise or lower the signal. Put shortly:
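Read-out: reporter transcript levels quantified by RT-PCR plus capillary electrophoresis of 6-FAM-labelled, HpaI-cut fragments. Transfected HepG2 cells, 24 h compound exposure, endogenous NF-kB-driven cis element; gain or loss scored versus DMSO.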

A short description of test [5]: ATG_NRF2_ARE_CIS: Attagene CIS-FACTORIAL HepG2 Assay for human Nuclear Factor Erythroid 2 Related Factor 2 (NFR2) response to Antioxidant Response Elements (ARE) (AID 2282992). Conditions: HepG2 Attagene ARE/NRF2 reporter, transcription factor activity; actives raise or lower the signal. Put shortly: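 Cis-factorial assay: transfected HepG2 reporter library, 24 h dosing, mRNA readout via RT-PCR/CE; DMSO-referenced bidirectional analysis.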

The nature of test [6]: ATG_Oct_MLP_CIS: Attagene CIS-FACTORIAL HepG2 Assay for human Octamer-Binding Transcription Factor (Oct) (AID 2282993). The settings on record: HepG2 Attagene cis-factorial Oct reporter, mRNA; actives raise or lower the signal. In short, it runs like this:
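After 24 h compound exposure, transfected HepG2 cells were lysed for total RNA; reporter-specific cDNA was PCR-amplified, fluorescently labelled and sized by capillary electrophoresis. Bidirectional curve fitting used DMSO as baseline.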

Test [7] deals with Cellular tumor antigen p53 (Homo sapiens) (UniProt P04637). The test is described as follows: ATG_p53_CIS: Attagene CIS-FACTORIAL HepG2 Assay for human p53 Transcription Factor (AID 2282994). Conditions: HepG2 p53 cis-element reporter, Attagene mRNA; actives raise or lower the signal. In short, it runs like this:
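Using HepG2 hepatoma cells carrying cis-acting multiplexed reporters, mRNA induction is detected after a 24 h exposure. Gain- and loss-of-signal responses are fitted relative to DMSO-treated cells.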

Test [8] in a line: BSK_3C_TissueFactor: BioMAP Diversity Plus: 3C Assay for Tissue Factor Biomarker Activity (AID 2282997). Conditions: BioMAP 3C HUVEC, tissue factor biomarker readout; actives raise or lower the signal. In short, it runs like this:
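ELISA read-out of Tissue Factor levels on human umbilical vein endothelium collected 24 h after chemical dosing. Gain or loss of signal was fitted relative to DMSO.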

A short description of test [9]: BSK_3C_VCAM1: BioMAP Diversity Plus: 3C Assay for Vascular cell adhesion molecule 1 (VCAM1) Biomarker Activity (AID 2282999). The settings on record: BioMAP 3C HUVEC, VCAM1 ELISA, cytokine-stimulated; actives raise or lower the signal. Put shortly:
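Human umbilical vein endothelial cells (3C system), biomarker read by ELISA 24 h after dosing; bidirectional fit against DMSO baseline. Cytotoxicity tracked by SRB total-protein staining in parallel cultures at biomarker time.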
In general terms: In an ELISA, binding on a coated surface is turned into a signal by an enzyme label.

A short description of test [10]: BSK_4H_Eotaxin3: BioMAP Diversity Plus: 4H Assay for Eotaxin 3 Biomarker Activity (AID 2283000).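 Note: CCL26 protein level quantified by ELISA in parallel with SRB cytotoxicity check.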 The settings on record: primary human endothelial cells (HUVEC); actives raise or lower the signal. In short, it runs like this:
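Chemicals were added to human umbilical vein endothelium cultures, and Eotaxin-3 was quantified by ELISA at 24 h. Values were derived by bidirectional fitting with DMSO serving as negative control and activity baseline.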

In test [11] the target is human Peroxisome Proliferator-activated Receptor delta (PPARd), PPARD (gene 5467) (UniProt Q03181). The test is described as follows: ATG_PPARd_TRANS: Attagene TRANS-FACTORIAL HepG2 Assay for human Peroxisome Proliferator-activated Receptor delta (PPARd) (AID 2283002; active = hit-call score of the fitted dose curve at least 0.9, where 1 is the maximum). Put shortly:
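Read-out: reporter mRNA induction, quantified by fluorescent RT-PCR products resolved by capillary electrophoresis. Human HepG2 liver cells carried transiently transfected Gal4-UAS reporter constructs with chimeric NR-Gal4 fusions. Cells were dosed for 24 h; DMSO served as baseline.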

Read-out in test [12]: Intercellular Adhesion Molecule 1 (ICAM1), ICAM1 (gene 3383)
Put plainly: BSK_3C_ICAM1: BioMAP Diversity Plus: 3C Assay for Intercellular Adhesion Molecule 1 (ICAM1) Biomarker Activity (AID 2283003). The settings on record: primary human endothelial cells (HUVEC); actives raise or lower the signal. In short, it runs like this: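 Primary human umbilical vein endothelial cells in the BioMAP 3C system were exposed to chemicals for 24 h, then ICAM-1 was quantified by ELISA. Activity was fitted bidirectionally against the DMSO negative control baseline.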

The nature of test [13]: BSK_3C_Proliferation: Cell Proliferation Assessment in the BioMAP Diversity Plus: 3C Assay (AID 2283006).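 For AC50: potency may reflect either rise or fall in cell number versus DMSO.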 The settings on record: primary human endothelial cells (HUVEC). Put shortly: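 Human umbilical vein endothelial cells were grown sub-confluent and exposed to chemical for 48 h, then fixed with 10% TCA and stained with 0.1% sulforhodamine B; absorbance at 560 nm gave relative cell number, fitted bidirectionally against DMSO baseline.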

For test [14], the target named is Peroxisome proliferator-activated receptor gamma (Homo sapiens) (UniProt P37231). Put plainly: ATG_PPARg_TRANS: Attagene TRANS-FACTORIAL HepG2 Assay for human Peroxisome Proliferator-activated Receptor-gamma (PPARg) (AID 2283007; active = hit-call score of the fitted dose curve at least 0.9, where 1 is the maximum). Put shortly: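 Read-out: reporter mRNA induction, detected by fluorescence after RT-PCR and capillary electrophoresis. Transiently transfected human HepG2 liver cells carrying a chimeric NR-Gal4 construct were dosed for 24 h; activity was fitted upward relative to DMSO.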

For test [15], the target named is Nuclear receptor subfamily 1 group I member 2 (Homo sapiens) (UniProt O75469). Put plainly: ATG_PXR_TRANS: Attagene TRANS-FACTORIAL HepG2 Assay for human Pregnane X Receptor (PXR) (AID 2283008; active = hit-call score of the fitted dose curve at least 0.9, where 1 is the maximum). Put shortly: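 Fluorescence intensity of FAM-labelled, HpaI-digested reporter amplicons, separated by capillary electrophoresis, quantifies induction. HepG2 cells with PXR-Gal4 trans-reporter system were exposed 24 h; DMSO defines baseline.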

Test [16] deals with human Retinoic Acid Receptor beta (RARb), RARB (gene 5915) (UniProt P10826). Put plainly: ATG_RARb_TRANS: Attagene TRANS-FACTORIAL HepG2 Assay for human Retinoic Acid Receptor beta (AID 2283004; active = hit-call score of the fitted dose curve at least 0.9, where 1 is the maximum). Put shortly:
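Transient transfection of HepG2 with multiple reporter units → chemical dosing, 24 h → total RNA isolation → RT with oligo(dT) → reporter-specific PCR, 6-FAM primer extension, HpaI digest → capillary electrophoresis. Positive direction vs DMSO control.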

The target in test [17] is human Peroxisome Proliferator-activated Receptor alpha (PPARa), PPARA (gene 5465) (UniProt Q07869). The test is described as follows: ATG_PPARa_TRANS: Attagene TRANS-FACTORIAL HepG2 Assay for human Peroxisome Proliferator-activated Receptor alpha (PPARa) (AID 2283001; active = hit-call score of the fitted dose curve at least 0.9, where 1 is the maximum). Put shortly: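 Measures transcriptional activity of an exogenous chimeric PPARa-Gal4 protein in transiently transfected HepG2 cells after 24 h dosing. Reporter mRNA quantified via RT-PCR and capillary electrophoresis; DMSO served as negative control.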

For test [18], the target named is human Retinoic Acid Receptor gamma (RARg), RARG (gene 5916) (UniProt P13631). The test is described as follows: ATG_RARg_TRANS: Attagene TRANS-FACTORIAL HepG2 Assay for human Retinoic Acid Receptor gamma (RARg) (AID 2283009; active = hit-call score of the fitted dose curve at least 0.9, where 1 is the maximum). Put shortly: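 HepG2 cells transiently transfected with multiplexed reporter units expressing chimeric RARg-GAL4 and GAL4-UAS-driven reporters; 24 h compound exposure. Reporter mRNA quantified by RT-PCR with fluorescent labelling and capillary electrophoresis; gain-of-signal fitted relative to DMSO baseline.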

The target in test [19] is Retinoic acid receptor alpha (Homo sapiens) (UniProt P10276). The test is described as follows: ATG_RARa_TRANS: Attagene TRANS-FACTORIAL HepG2 Assay for human Retinoic Acid Receptor alpha (RARa) (AID 2283005; active = hit-call score of the fitted dose curve at least 0.9, where 1 is the maximum). In short, it runs like this:
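HepG2 transiently transfected with multiplex GAL4-UAS reporter units including a human RARa–GAL4 chimera; 24 h compound exposure. Reporter mRNA quantified by RT-PCR, 6-FAM labeling and capillary electrophoresis; gain of signal versus DMSO.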

Molecules are shown by their SMILES. Where “and” joins values, the source holds several entries; their conditions need not be identical. Identical values can stand only once. Records with an inconclusive call do not appear. Calls of active or inactive are those of the source. Rule for the calls, unless noted: active = hit-call score of the fitted dose curve at least 0.9, where 1 is the maximum; inactive = score below 0.9.

Sequence of human Retinoic Acid Receptor beta (RARb), RARB (gene 5915) (P10826 whole entry, looked up): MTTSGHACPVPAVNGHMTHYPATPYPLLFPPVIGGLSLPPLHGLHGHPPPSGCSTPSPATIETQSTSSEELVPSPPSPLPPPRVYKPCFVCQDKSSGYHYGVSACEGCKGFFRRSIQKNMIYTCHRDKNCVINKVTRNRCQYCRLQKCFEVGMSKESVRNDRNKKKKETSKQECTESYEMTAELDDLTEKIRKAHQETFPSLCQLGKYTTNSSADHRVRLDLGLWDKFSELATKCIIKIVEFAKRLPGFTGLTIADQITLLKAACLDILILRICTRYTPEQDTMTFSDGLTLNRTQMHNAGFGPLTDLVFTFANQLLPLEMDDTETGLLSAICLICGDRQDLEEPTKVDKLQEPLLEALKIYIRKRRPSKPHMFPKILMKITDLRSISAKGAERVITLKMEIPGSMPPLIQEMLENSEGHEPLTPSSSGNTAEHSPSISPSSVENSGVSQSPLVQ
Sequence of Nuclear respiratory factor 1 (Homo sapiens) (Q16656 whole entry, looked up): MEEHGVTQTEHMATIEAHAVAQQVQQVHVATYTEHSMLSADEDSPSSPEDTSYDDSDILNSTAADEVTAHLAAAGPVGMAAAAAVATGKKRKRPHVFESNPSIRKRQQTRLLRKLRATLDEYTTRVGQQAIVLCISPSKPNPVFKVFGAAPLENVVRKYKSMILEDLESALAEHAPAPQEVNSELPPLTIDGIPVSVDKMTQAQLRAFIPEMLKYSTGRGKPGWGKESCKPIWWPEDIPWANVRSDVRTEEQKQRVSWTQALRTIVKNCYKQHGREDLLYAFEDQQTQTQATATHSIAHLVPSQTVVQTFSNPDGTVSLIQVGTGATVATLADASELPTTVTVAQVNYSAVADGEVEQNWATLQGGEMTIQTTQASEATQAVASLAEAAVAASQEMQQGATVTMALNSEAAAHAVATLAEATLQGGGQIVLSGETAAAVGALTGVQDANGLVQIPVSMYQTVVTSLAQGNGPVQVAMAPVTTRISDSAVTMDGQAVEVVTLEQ
Sequence of Peroxisome proliferator-activated receptor gamma (Homo sapiens) (P37231 whole entry, looked up, the tested form may be a part): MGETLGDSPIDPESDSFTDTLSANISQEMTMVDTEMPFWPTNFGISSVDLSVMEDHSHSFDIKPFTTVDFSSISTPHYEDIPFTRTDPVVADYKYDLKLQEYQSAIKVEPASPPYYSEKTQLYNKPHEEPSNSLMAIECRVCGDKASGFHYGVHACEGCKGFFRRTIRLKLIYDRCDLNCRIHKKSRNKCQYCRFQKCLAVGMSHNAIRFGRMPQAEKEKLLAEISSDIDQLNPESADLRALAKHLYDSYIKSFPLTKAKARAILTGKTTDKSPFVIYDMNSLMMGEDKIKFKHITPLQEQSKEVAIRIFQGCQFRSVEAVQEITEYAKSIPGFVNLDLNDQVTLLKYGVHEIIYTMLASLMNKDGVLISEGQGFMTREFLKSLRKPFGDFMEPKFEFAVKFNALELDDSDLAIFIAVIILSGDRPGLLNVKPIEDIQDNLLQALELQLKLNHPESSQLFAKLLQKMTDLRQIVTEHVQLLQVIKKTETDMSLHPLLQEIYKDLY
Sequence of human Peroxisome Proliferator-activated Receptor delta (PPARd), PPARD (gene 5467) (Q03181 whole entry, looked up, the tested form may be a part): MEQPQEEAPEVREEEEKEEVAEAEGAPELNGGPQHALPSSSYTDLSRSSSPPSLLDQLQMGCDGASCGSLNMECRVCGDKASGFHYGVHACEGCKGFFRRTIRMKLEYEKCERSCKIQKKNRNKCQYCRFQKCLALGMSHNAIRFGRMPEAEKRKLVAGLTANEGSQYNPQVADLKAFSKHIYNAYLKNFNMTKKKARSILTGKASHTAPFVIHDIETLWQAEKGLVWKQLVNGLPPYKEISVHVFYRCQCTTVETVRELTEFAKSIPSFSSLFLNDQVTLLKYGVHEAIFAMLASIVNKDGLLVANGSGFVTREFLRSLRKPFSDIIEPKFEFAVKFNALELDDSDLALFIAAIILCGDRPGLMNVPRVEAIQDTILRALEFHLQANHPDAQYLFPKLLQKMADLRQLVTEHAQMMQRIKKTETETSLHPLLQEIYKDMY
Sequence of Nuclear receptor subfamily 1 group I member 2 (Homo sapiens) (O75469 whole entry, looked up, the tested form may be a part): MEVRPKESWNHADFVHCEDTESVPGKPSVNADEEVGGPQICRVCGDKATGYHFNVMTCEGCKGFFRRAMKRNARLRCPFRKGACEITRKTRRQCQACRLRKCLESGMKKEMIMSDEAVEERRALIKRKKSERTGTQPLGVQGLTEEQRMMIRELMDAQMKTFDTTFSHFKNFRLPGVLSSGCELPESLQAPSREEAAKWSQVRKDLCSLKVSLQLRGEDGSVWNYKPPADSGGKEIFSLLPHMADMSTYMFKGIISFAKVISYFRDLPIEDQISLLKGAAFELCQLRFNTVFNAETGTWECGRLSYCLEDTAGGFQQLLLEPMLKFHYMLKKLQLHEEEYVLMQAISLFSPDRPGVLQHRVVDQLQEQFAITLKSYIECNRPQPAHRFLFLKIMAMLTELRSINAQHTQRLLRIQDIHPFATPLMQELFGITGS
Sequence of Myc proto-oncogene protein (Homo sapiens) (P01106 whole entry, looked up, the tested form may be a part): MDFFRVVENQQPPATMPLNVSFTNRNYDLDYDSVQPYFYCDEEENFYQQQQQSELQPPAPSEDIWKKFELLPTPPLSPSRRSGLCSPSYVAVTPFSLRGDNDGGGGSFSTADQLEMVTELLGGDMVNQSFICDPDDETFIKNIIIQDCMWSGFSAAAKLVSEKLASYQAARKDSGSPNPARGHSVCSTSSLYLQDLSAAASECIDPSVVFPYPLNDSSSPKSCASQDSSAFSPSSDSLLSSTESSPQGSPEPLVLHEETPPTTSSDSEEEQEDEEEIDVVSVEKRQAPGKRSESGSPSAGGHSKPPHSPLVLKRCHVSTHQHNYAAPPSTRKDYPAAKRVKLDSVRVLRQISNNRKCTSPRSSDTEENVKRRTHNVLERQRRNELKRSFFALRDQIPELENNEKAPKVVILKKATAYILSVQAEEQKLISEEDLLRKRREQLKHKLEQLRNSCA
Sequence of human Peroxisome Proliferator-activated Receptor alpha (PPARa), PPARA (gene 5465) (Q07869 whole entry, looked up, the tested form may be a part): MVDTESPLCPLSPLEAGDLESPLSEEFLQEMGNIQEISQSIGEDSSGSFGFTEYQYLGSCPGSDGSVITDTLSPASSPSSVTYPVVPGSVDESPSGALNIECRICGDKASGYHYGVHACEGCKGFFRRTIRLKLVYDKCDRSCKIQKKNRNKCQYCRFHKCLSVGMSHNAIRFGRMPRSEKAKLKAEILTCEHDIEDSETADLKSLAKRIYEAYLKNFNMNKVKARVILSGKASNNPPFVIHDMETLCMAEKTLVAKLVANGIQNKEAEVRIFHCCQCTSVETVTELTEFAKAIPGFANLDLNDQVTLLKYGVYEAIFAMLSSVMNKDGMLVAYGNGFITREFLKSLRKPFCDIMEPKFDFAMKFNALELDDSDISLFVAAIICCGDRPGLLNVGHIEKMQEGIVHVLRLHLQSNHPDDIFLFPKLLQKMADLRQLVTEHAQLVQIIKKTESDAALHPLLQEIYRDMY
Sequence of Cellular tumor antigen p53 (Homo sapiens) (P04637 whole entry, looked up): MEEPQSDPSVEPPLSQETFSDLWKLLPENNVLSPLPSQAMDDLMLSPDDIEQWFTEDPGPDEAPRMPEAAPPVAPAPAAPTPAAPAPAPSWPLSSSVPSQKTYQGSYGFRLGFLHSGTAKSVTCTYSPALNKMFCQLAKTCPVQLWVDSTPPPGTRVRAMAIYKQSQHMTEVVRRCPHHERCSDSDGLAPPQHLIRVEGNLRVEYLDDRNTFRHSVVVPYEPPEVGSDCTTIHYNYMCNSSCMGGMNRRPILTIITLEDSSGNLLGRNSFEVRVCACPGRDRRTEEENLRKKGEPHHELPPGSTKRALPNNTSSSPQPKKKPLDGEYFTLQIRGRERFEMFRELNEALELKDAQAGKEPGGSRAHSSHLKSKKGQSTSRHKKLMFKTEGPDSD
Sequence of human Retinoic Acid Receptor gamma (RARg), RARG (gene 5916) (P13631 whole entry, looked up, the tested form may be a part): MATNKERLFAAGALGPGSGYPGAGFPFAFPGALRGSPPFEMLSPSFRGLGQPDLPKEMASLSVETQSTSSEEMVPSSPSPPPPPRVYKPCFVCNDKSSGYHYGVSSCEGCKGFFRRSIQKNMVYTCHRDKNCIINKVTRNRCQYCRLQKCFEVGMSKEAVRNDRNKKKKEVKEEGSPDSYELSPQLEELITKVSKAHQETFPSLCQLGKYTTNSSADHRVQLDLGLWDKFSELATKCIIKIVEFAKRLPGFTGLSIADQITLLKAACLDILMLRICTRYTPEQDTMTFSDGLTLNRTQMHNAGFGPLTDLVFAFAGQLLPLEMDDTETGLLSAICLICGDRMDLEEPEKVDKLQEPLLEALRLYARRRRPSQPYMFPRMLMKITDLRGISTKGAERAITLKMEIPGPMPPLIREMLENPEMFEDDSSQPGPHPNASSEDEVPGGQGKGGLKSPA
Sequence of Retinoic acid receptor alpha (Homo sapiens) (P10276 whole entry, looked up, the tested form may be a part): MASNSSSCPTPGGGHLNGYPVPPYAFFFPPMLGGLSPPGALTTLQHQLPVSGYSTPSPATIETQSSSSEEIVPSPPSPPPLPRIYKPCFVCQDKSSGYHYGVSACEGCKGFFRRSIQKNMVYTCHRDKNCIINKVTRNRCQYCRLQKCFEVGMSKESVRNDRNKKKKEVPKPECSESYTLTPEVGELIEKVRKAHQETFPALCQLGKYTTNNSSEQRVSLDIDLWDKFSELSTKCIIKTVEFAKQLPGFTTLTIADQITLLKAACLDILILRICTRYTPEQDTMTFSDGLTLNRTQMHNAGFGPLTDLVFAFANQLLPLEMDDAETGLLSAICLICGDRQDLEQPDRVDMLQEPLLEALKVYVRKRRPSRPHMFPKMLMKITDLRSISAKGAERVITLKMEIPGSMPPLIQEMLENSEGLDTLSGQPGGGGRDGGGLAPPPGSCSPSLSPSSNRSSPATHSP

`C=CC(=O)OCC(F)(F)C(F)(F)C(F)(F)C(F)(F)C(F)(F)C(F)(F)C(F)(F)C(F)F`: the result in test [1], in test [2], in [3], in [6], in [7] and in test [8] was inactive. Further, the outcome in test [9], in [10], in test [11], in test [12] and in test [15] was inactive. The concentration at half-maximal activity (AC50) (in general, the concentration giving half of the maximal activity seen) in test [4] is 80.2 µM (active); in test [5], 58.2 µM (active); in test [13] it was 20.8 µM (active) and 24.1 µM (active); in test [14], 37.6 µM (active).
On to `O=S(=O)(OCC(F)(F)F)C(F)(F)C(F)(F)C(F)(F)C(F)(F)F`, for which the call in test [1], in test [2], in [3], in test [6], in [8] and in test [9] was inactive. Also, the result in test [10], in test [12], in test [16], in [13] and in test [15] was inactive. In addition, the AC50 was 62.7 µM (active) in test [4], 45.6 µM (active) in [5], 89.1 µM (active) in [7] and 107 µM (active) in test [14].
For the molecule `Cc1ccc(O)c(-n2nc3ccccc3n2)c1`, the molecule was classed as inactive in test [1], in test [2], in test [3], in test [4], in test [6] and in test [7]. The result in [8], in test [9], in test [10], in test [11], in [12] and in test [16] was inactive. For the same molecule, the outcome in test [13] and in test [14] was inactive. In addition, the AC50 in test [5] was 4.95 µM (active); in test [15] it was 14.6 µM (active).
Turning to `COc1ccccc1C=O`, the result in [1], in test [2], in test [3], in [4], in [5] and in [6] was inactive. Besides, the molecule was classed as inactive in test [7], in test [17] and in [11].
Consider `CO[Si](CCCOCC1CO1)(OC)OC` (stereo unspecified), for which the call in [1], in test [2], in test [3], in test [4], in test [6] and in test [7] was inactive. In test [11], the molecule was classed as inactive. Also, the AC50 in [5] was 73.2 µM (active).
With `CC(C)CC=C(C=O)c1ccccc1`, the result in test [1], in [2], in test [3], in test [4], in [6] and in test [7] was inactive. Moreover, the outcome in [17] and in [11] was inactive. The concentration at half-maximal activity (AC50) was 71.8 µM (active) in test [5], 39.5 µM (active) in test [14] and 0.891 µM (active) in test [15].
As to `F[Si-2](F)(F)(F)(F)F`, the molecule was called inactive in test [1], in [2], in [3], in test [4], in [5] and in test [6]. Further, the molecule was called inactive in test [7], in [11], in [16] and in test [15].
For the molecule `CC(C)Nc1ccc(NC(C)C)c2c1C(=O)c1ccccc1C2=O`, the outcome in [1], in [2], in [3], in [4], in [6] and in [7] was inactive. Besides, the result in test [11], in test [16], in test [14] and in [18] was inactive. The concentration at half-maximal activity (AC50) in test [5] was 2.85 µM (active); in [15], 0.16 µM (active).
As for `NC(=O)C(F)(F)C(F)(F)C(F)(F)F`, the result in test [1], in test [2], in [3], in test [4], in test [5] and in test [6] was inactive. Moreover, the result in test [7], in test [8], in test [9], in test [10], in [12] and in [13] was inactive.
For the molecule `CCCCCCCCCCCCC[N+](C)(C)Cc1ccccc1`, the result in test [1], in test [2], in [3], in [4], in test [6] and in [7] was inactive. Besides, the molecule was called inactive in test [17], in [11], in test [16], in test [19], in test [14] and in test [15]. In addition, the AC50 in test [5] is 4.37 µM (active).
